DT40 TDP1 CPT: DT40-hTDP1 cell growth loss with CPT | AID 686979 | Potency, µM (series often up to 46.2 µM), for inactives: at the top dose activity change, negative = growth inhibition, hits mostly inhibitors | hit rate 12% among 420,000 | chicken DT40 Tdp1-/-;hTDP1 cells + 20 nM CPT, ATP luminescence, 48 h; further: potency means the concentration at half of the fitted maximal effect; on the % scale 0 is the no-effect control and ±100 the full control effect; nearly all actives have a fitted effect of over 55% in size
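Chicken DT40 Tdp1-/- cells complemented with human TDP1, 400 cells/well, exposed to compounds plus 20 nM camptothecin for at least 48 h at 37 C; viability read as ATP content by CellTiter-Glo luminescence.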
TGFb inhibitor: inhibitors of TGF-b signaling; HepG2 CAGA-GFP TGF-b/SMAD3 reporter, GFP fluorescence, 18 h; TGF-beta stimulated, 500 pg/mL final; Potency, µM (top dose mostly 46.1 µM), for inactives: at the highest dose activity, negative = inhibition, hits mostly inhibitors; hit rate 1.2% among 410,000; further: potency means the concentration at half of the fitted maximal effect; on the % scale 0 is the no-effect control and ±100 the full control effect; nearly all actives have a fitted effect of over 65% in size
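Cell-based qHTS in HEPG2 carrying a CAGA-GFP Smad reporter; compounds added before 500 pg/mL final TGF-beta, 18 h incubation at 37 degrees C, GFP fluorescence quantified per cell by imaging cytometry.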
TDP1 inh: inhibitors of human tyrosyl-DNA phosphodiesterase TDP1 | hit rate 0.28% among 350,000 | Potency, µM (titrated, usually from 130 µM), for the others: at the highest dose activity change, negative = inhibition, most hits filed as inhibitors | Q9NUW8 | recombinant TDP1, AlphaScreen DNA substrate cleavage; further: potency means the concentration at half of the fitted maximal effect; on the % scale 0 is the no-effect control and ±100 the full control effect; nearly all actives have a fitted effect of over 40% in size
Target sequence (Q9NUW8 whole entry, looked up): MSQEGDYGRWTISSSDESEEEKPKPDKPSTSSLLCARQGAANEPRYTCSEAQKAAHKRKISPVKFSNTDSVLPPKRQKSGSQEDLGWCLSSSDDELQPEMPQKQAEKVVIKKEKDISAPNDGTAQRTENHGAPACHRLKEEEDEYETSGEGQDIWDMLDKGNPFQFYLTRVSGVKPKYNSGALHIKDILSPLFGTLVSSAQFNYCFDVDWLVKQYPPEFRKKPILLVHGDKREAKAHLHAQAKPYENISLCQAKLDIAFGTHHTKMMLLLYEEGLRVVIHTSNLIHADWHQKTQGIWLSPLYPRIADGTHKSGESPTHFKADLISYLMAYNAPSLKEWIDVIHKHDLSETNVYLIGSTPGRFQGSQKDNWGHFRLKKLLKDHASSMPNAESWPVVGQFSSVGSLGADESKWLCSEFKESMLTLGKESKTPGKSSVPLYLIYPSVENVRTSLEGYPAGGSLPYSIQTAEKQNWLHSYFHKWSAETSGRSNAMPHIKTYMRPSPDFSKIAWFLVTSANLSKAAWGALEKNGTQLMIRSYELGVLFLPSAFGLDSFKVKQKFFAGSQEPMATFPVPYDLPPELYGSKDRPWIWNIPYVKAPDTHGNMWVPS
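Signal: AlphaScreen proximity between streptavidin donor and anti-FITC acceptor beads on intact substrate. Reaction: Tdp1 1 nM, substrate 15 nM final, 5 min RT after 15 min compound preincubation.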
DT40 TDP1 no CPT: qHTS for Inhibitors of human tyrosyl-DNA phosphodiesterase 1 (TDP1): qHTS in cells in absence of CPT | hit rate 15% among 420,000 | Potency, µM (top dose mostly 46.2 µM), inactives show at the top dose activity change, negative = growth inhibition, most hits filed as inhibitors | DT40 Tdp1-/- hTDP1 cells, no CPT, ATP luminescence, 48 h; further: potency means the concentration at half of the fitted maximal effect; on the % scale 0 is the no-effect control and ±100 the full control effect; nearly all actives have a fitted effect of over 55% in size
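A cellular qHTS used chicken DT40 cells lacking endogenous Tdp1 but carrying stably transfected human TDP1. Compounds were applied without camptothecin, and cell growth kinetics were judged by ATP-dependent luminescence after ≥48 hr.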
HepG2 viability: HepG2 cytotoxicity, counter-screen for TGF-b inhibitors; HepG2 CAGA-GFP viability, ATP luminescence, 18 h; Potency, µM (top dose mostly 46.1 µM), without a hit: top-dose activity change, negative = cytotoxicity, hits mostly cytotoxic; hit rate 0.76% among 410,000; further: potency means the concentration at half of the fitted maximal effect
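CellTiter-Glo luminescence gave cytotoxicity after 18 hours at 37 degrees C. The cells were HepG2 CAGA-GFP in 1% FBS DMEM, stimulated with 500 pg/mL TGF-beta after compound addition. %Activity was normalised to no-cell wells (complete cell-killing) and DMSO (no toxicity), and curves were fitted and classified.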
IL-1B inflam inh: inhibitors of inflammasome signaling (IL-1 beta secretion). THP-1 LPS/ATP IL-1B secretion, AlphaLISA, 16 h; stronger effect = lower value. hit rate 4.7% among 360,000. activity change, % at 57.5 µM; in the data active means activity change below about -50%; inconclusive means mostly about -30% to -49%; further: on the % scale 0 is the no-effect control and ±100 the full control effect
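THP-1 cells pretreated 1 hr with compounds (up to 57.5 uM final), then stimulated with LPS (250 ng/mL final) plus ATP (1.25 mM final); secreted IL-1B measured by AlphaLISA after 16 hr, decreased signal indicating inhibition.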
* = called active by the depositor; i = inactive; ? = inconclusive; . = no result shown; [ ] = another dose, or the depositor's remark. Shown are actives, neighbours in structure and some others; about 18% of the full set was active somewhere. Unless noted, the call rests on the fitted dose curve; in most records, active means well fitted curve in the direction sought with a large enough effect; inconclusive means small, poorly fitted or top-dose-only effect, or another doubt; inactive means no such curve, though single readings can be large; an effect the other way counts as inactive or inconclusive.

SMILES	DT40 TDP1 CPT	TGFb inhibitor	TDP1 inh	DT40 TDP1 no CPT	HepG2 viability	IL-1B inflam inh
CCOc1ccccc1N1CCN(C(=O)c2cc(C)oc2C)CC1	18µM*	0%	0%	23µM*	-24%	-9
COc1ccc(C(=O)NCCNc2nc3c(C)cccc3cc2C#N)cc1OC	-26%	-2%	4%	-21%	-22%	-27
CCCOc1ccc(C(=O)Nc2ccc(NC(=O)c3ccccc3)c(Br)c2)cc1	15µM*	-6%	0%[12.3 µM]	-71%	-7%	.
COCCCn1c(=O)c2ccccc2n(Cc2cccc(C)c2)c1=O	-18%	-23%	1%	-14%	-35%	-12
CCc1ccc(C(=O)OCC(=O)N(CC)c2c(N)n(Cc3ccccc3)c(=O)[nH]c2=O)cc1	-5%	9%	-6%	1%	-11%	4
O=C(O)c1ccc(Oc2ccc([N+](=O)[O-])cc2)c([N+](=O)[O-])c1	0%	1%	.	-16%	-19%	-13
O=C(C[n+]1cccc2cccc(O)c21)c1ccc(Br)cc1	-10%	-10%	.	-3%	-8%	.
Cc1ccc(-c2cc(C(=O)NCCN3CCOCC3)c3ccccc3n2)o1	-20%	10%	2%	-1%	-2%	-6
CN(CC(=O)Nc1ccc(N2CCOCC2)cc1)C(=O)CSc1ccc(Br)cc1	?	-20%	89µM*	15µM*	-8%	1
CC1CCN(c2nc3c(c(=O)n(C)c(=O)n3C)n2Cc2ccccc2)CC1	-26%	?	3%	?	-37%	-62*
O=C1/C(=C\c2ccco2)SC(=S)N1C1CCS(=O)(=O)C1 (centres undefined)	23µM*	?	-5%	21µM*	-38%	.
Cc1ccc(-c2csc(=Nc3ccccc3)n2Cc2ccc3c(c2)OCO3)cc1C	?	0%	-5%	6.5µM*	-18%	.
CC(C)CN(C(=O)CSc1nc(-c2ccccc2)cn1N)c1c(N)n(Cc2ccccc2)c(=O)[nH]c1=O	-18%	?	.	-17%	-4%	-9
COc1ccc(Cl)cc1NC(=O)c1c(NCc2cccs2)sc2c1CCC(C)C2 (centres undefined)	?	?	6%	13µM*	-68%	.
CN(C)CCNC(=O)c1cccc2nc3cccc(F)c3nc12	0.082µM*	?	.	0.26µM*	-78%	-116*
N#Cc1cccc(-c2ccc3ncnc(N4CCNCC4)c3c2)c1	-13%	.	.	?	.	.
Cc1ccc(NC(=S)c2nc3ccccc3[nH]2)cc1	13µM*	?	13%	10µM*	-38%	-6
C#C[C@]1(OC(C)=O)CC[C@H]2[C@@H]3CCC4=C/C(=N/O)CC[C@@H]4[C@H]3CC[C@@]21CC	?	.	.	19µM*	.	.
CCn1c(=O)c2sccc2n2c(CCCC(=O)N3CCN(c4cc(C)ccc4C)CC3)nnc12	6.5µM*	-18%	0%	6.5µM*	-5%	.
O=C1N[C@@H](Cc2ccccc2)C(=O)N2[C@H]1C[C@]1(Br)c3ccccc3N(S(=O)(=O)c3ccc(F)cc3)[C@H]21	18µM*	-10%	.	?	-19%	-2
COCCN1C(=O)CN(S(C)(=O)=O)CC1(C)C(=O)Nc1ccc2c(c1)OCCO2 (centres undefined)	7%	.	.	10%	.	-2
COc1ccc(C2(O)C(=O)Nc3ccc(C)cc32)cc1OC (centres undefined)	3%	3%	.	-22%	-20%	50
CCC(C)NC(=O)c1ccccc1NC(=O)c1ccc(CSc2ccccc2)cc1 (centres undefined)	?	?	-4%	?	16µM*	7
CCCNC(=S)N1CCC(NC(=O)c2ccc(C)cc2)CC1	0%	-7%	4%	0%	10%	17
FC(F)(F)c1ccccc1-c1nc(-c2ccncc2)no1	-10%	-3%	.	-23%	-15%	0
SMILES	DT40 TDP1 CPT	TGFb inhibitor	TDP1 inh	DT40 TDP1 no CPT	HepG2 viability	IL-1B inflam inh
CC(NC(=O)C(=O)N1CCOCC1)C(c1cccs1)N1CCN(c2ccccc2F)CC1 (centres undefined)	-8%	-10%	5%	-4%	-9%	-9
COc1ccc(C23CC4CC(CC(C4)C2)C3)cc1C(=O)NCCN(C)C	21µM*	?	.	8.2µM*	16µM*	-13
CSc1cccc(N2CC(C(=O)Nc3cccc(S(=O)(=O)N4CCCC4)c3)CC2=O)c1 (centres undefined)	21µM*	?	1%	15µM*	-23%	6
COc1cc(C2c3c(oc4ccccc4c3=O)C(=O)N2c2nncs2)cc(OC)c1OC (centres undefined)	4%	-8%	-6%	5%	-17%	.
Cc1ccc(C)c(OCCCCN2CCNCC2)c1C	15µM*	16%	6%	6.5µM*	-13%	-13
CC(C)N(Cc1nccn1C)C(=O)c1cc(COc2ccc(-n3cncn3)cc2)on1	-24%	-6%	.	?	3%	0
NC(=O)c1ccc(NC(=O)COC(=O)/C=C/c2ccc3c(c2)OCO3)cc1	-16%	-22%	10%	-4%	-11%	-1
C[C@H](CO)N1C[C@H](C)[C@H](CN(C)S(=O)(=O)c2cccs2)OCc2cnnn2CCCC1=O	4%	5%	.	14%	-2%	16
CCOc1ccccc1NC(=O)COC(=O)c1ccccc1SCC(=O)N1CCCC1	?	27%	.	16µM*	7%	11
CCCCCCCCCCCCCCCCSCC(COC)COP(=O)([O-])OCC[N+](C)(C)C (centres undefined)	-86%	.	6%	-21%	.	.
COc1ccc(-n2nc(C(=O)N3CCN(c4ccc(F)cc4)CC3)c3c4ccccc4n(C)c3c2=O)cc1	1%	-26%	5%	3%	4%	.
CCOC(=O)c1c(NC(=O)COC(=O)CCOc2ccccc2C)sc(C(=O)NC)c1C	23µM*	8%	.	?	-5%	-2
Cn1c(SC2=CS(=O)(=O)c3ccccc32)nc2ccccc21	2.3µM*	?	5%	2.9µM*	-69%	-119*
O=C(O)c1ccccc1-c1csc(-c2ccccc2)n1	4%	9%	6%	-16%	-10%	23
O=C(COc1ccccc1F)OCc1cc(=O)n2nc(C3CC3)sc2n1	-17%	-9%	3%	-1%	-8%	.
O=[N+]([O-])c1ccc(/C=C/c2ccncc2)cc1	?	-10%	.	13µM*	-10%	?
OCc1ccc(Cl)cc1Cl	14%	.	.	-10%	.	.

Assay outcomes as filed in PubChem BioAssay.
